Our source for the inhibition values is PubChem BioAssay AID1645857 (Buhrlage Lab, Dana-Farber Cancer Institute and Novartis …, 2021).

What is called inhibition is the drop in the measured response relative to a control, in per cent.

The structures appear in SMILES notation. The whole screen tested about 47,000 compounds, of which about 1,400 (3%) were called active. No stated cut-off is given here; in the data, active means inhibition above about 30%; inactive means the rest. The full list was thinned out, with actives kept by preference.

The target of this assay is Ubiquitin carboxyl-terminal hydrolase 28 (Homo sapiens) (UniProt Q96RU2). The assay can be described thus: blocks human USP28 ubiquitin-rhodamine cleavage (AID 1645857). The settings on record: purified USP28, Ub-rhodamine cleavage fluorescence, 30 min; at 25 µM; stronger effect = higher value.
Chain of Ubiquitin carboxyl-terminal hydrolase 28 (Homo sapiens) (Q96RU2 whole entry, looked up): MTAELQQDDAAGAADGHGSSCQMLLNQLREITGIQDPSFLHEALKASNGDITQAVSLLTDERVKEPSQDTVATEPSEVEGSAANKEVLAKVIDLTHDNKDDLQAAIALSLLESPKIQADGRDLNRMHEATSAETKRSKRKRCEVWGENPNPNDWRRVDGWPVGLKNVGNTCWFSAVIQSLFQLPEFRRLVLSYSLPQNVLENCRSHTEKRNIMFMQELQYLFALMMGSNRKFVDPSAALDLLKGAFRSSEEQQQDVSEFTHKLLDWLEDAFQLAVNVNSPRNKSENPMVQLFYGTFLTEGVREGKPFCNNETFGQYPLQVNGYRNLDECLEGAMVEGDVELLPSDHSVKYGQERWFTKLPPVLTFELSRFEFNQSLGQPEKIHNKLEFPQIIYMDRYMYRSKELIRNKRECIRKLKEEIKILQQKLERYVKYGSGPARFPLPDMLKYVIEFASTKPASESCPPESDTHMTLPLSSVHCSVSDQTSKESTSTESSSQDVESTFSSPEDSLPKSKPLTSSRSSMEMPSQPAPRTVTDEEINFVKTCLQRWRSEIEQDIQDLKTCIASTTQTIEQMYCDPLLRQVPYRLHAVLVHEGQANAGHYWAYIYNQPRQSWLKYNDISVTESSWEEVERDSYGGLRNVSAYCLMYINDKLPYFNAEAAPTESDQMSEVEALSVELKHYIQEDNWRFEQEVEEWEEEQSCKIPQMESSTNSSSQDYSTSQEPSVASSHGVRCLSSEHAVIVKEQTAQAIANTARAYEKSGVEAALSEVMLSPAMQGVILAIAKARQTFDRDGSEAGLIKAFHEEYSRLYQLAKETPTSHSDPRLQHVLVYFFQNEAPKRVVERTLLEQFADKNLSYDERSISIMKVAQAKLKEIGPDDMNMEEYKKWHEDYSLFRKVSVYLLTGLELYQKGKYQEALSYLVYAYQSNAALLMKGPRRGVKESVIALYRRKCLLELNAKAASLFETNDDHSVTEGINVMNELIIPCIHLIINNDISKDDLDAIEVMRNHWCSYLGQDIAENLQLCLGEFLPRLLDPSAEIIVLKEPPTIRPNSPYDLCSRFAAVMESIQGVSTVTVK
On to `Cc1ccc(CC(=O)Nc2nnc(C3CC(=O)N(c4ccc(C)c(C)c4)C3)s2)cc1` (stereo not given), for which the inhibition is 13.1% (inactive).
As to `O=C(Cn1cnc2c(sc3ccccc32)c1=O)Nc1ccc2c(c1)OCCO2`, the inhibition is 38.1% (active).
Next, `CCn1cc(C(=O)OCC(=O)Nc2cc(F)ccc2F)c(=O)c2ccc(C)nc21`: -0.0765% (inactive); `CCOC(=O)c1cnn(-c2ccc(C(=O)Nc3ccc(C(C)=O)cc3)cn2)c1N`: -5.3% (inactive).
In the case of `Cc1cc(-c2nnc(SCC(=O)Nc3ccc(Br)c(C)c3)n2N)n[nH]1`, the inhibition was 38.4% (active).
Next, `Cc1ccc(-n2cc(-c3noc(C(=O)Nc4ccc(F)cc4C)n3)nn2)cc1`: 13.4% (inactive).
`CN1C(=O)[C@H](Cc2ccccc2)N(C)C(=O)[C@@H]2[C@H]1CCN2C(=O)Nc1cccc(C#N)c1`: the inhibition was -9.42% (inactive).
On to `O=c1c2c(ncn2C2CCCC2)n(Cc2ccccc2)c(=O)n1Cc1ccccc1`, for which the inhibition was 6.37% (inactive).
Consider `O=C(c1cccnc1)N1CCN(c2cc(-c3ccccc3)[nH]n2)CC1`, for which the inhibition was 4.54% (inactive).
Then `COc1ccc(C)cc1NC(=O)Cn1c(=O)nc(N(C)c2ccccc2)c2ccccc21`, with 20.4% (inactive).
Consider `Cc1ccc(C)c(CSC2=NCCN2C(=O)c2ccco2)c1`, for which the inhibition is 70.4% (active).
On to `Cn1nc(C2CCN(Cc3ccc4c(c3)CC(C)(C)O4)CC2)c2nccnc21`, for which the inhibition was -6.5% (inactive).
Then `CCc1ccc(NC(=O)CSc2nnc(-c3cnccn3)n2Cc2ccco2)cc1`, with -5.3% (inactive); and `O=C(Nc1cccc(S(=O)(=O)N2CCCCCC2)c1)c1ccc(N2CCOCC2)c([N+](=O)[O-])c1`, with 35.6% (active); and `O=C(Cn1cnc2ccccc21)N1CCCc2ccccc21`, with 15.3% (inactive).
Take `O=C1COc2ccccc2N1Cc1noc(-c2ccccc2)n1`: the inhibition was 72.3% (active).
As to `COCCN1C[C@@]23CN(C(=O)NCc4ccccc4)C[C@@H](C[C@@H]2S1(=O)=O)O3`, the inhibition was 5.8% (inactive).
As to `CCOc1ccccc1-c1nc(-c2nnn(Cc3ccccc3)c2C)no1`, the inhibition was 41.4% (active).
Regarding `O=C(CSc1nnc(-c2ccc3c(c2)OCO3)n1-c1ccccc1)OCC(=O)c1ccccc1`, the inhibition is 14.9% (inactive).
Regarding `CCN1CCC2(CC1)OC(=O)C(C)=C2C(=O)NCc1ccccc1OC`, the inhibition was -9.74% (inactive).
As for `O=C(Cn1cc(C(F)(F)F)ccc1=O)Nc1ccc2c(c1)OCCO2`, the inhibition is 15.1% (inactive).
Consider `O=CNC1CC2(CCCCC2)Oc2ccccc21` (stereo not given), for which the inhibition was -1.81% (inactive).
For the molecule `O=C(NCC(c1cccnc1)N1CCc2ccccc2C1)c1cccc(F)c1` (stereo not given), the inhibition was -8.37% (inactive).
Consider `COc1ccc(CNC(=O)[C@H](CCSC)NC(=O)[C@@H]2Cc3c([nH]c4ccccc34)C3c4ccccc4C(=O)N32)cc1` (stereo not given in full), for which the inhibition is -15% (inactive).
`C#CCOc1ccc(CN2CCc3nc(-c4cccnc4)[nH]c(=O)c3C2)cc1OC`: the inhibition was -1.43% (inactive).
For `CC(=O)c1ccc(NC(=O)CCCn2nc([N+](=O)[O-])cc2C)cc1`, the inhibition was 9.41% (inactive).
On to `Cc1ccc(CNC(=O)CCCn2c(=O)c3sccc3n(CC(=O)OCc3ccccc3)c2=O)cc1`, for which the inhibition is 45.6% (active).
On to `CC(C)NC(=O)c1nc(Cn2c(C(F)F)nc3ccccc32)no1`, for which the inhibition is 5.94% (inactive).
In the case of `Cc1ccc(NC(=O)CSc2nnc(-c3cnccn3)n2Cc2ccco2)cc1C`, the inhibition was -1.17% (inactive).
Then `CC1(C(=O)NC2CCCCCC2)Cn2c(nc3ccccc32)C(=O)N1CCc1ccccc1` (stereo not given), with -1.29% (inactive); and `Cc1cccc(NC(=O)Nc2ccc3c(c2)N(S(=O)(=O)c2ccccc2)CC3)c1C`, with -0.657% (inactive); and `CCCc1cc(=O)[nH]c(N2CCN(c3ccc(Cl)cc3)CC2)n1`, with 0.253% (inactive).
Next, `COC(=O)COc1cccc2c(=O)n(CC(=O)N3CCc4ccccc43)ccc12`: 36% (active); `O=C(Cc1ccccc1F)N1CCCC(c2[nH]nc3nccnc23)C1` (stereo not given): 1.05% (inactive).
As to `COc1ccc(-c2cnc(SCCNC(=O)c3cccc(F)c3)[nH]2)cc1`, the inhibition is 12.3% (inactive).
For `O=c1[nH]oc(O)c1-c1ncc(C(F)(F)F)cc1Cl`, the inhibition was 8.59% (inactive).
Then `O=c1c2[nH]c3ccc(Cl)cc3c2ncn1Cc1cccnc1`, with -8.15% (inactive); and `Cc1cc(-c2ncc(C)[nH]2)nc(C2CCCCN2C(=O)c2ccccc2)n1` (stereo not given), with 5.54% (inactive).
Take `O=C1CO[C@H]2CN(Cc3ncc[nH]3)C[C@H]2N1c1ccccc1`: the inhibition is 19.7% (inactive).
Then `CCOc1ccccc1C1c2[nH]c3ccccc3c2C[C@H]2C(=O)N(CCCc3ccccc3)CC(=O)N12` (stereo not given in full), with -32.1% (inactive).
